CYP2C9 activ – human CYP2C9 activators, primary screen, biochemical, luminescence. recombinant CYP2C9, luciferin-H conversion; active compounds read high; factor 1 = untreated enzyme, 0 = blocked. hit rate 1.4% among 96,000. Cytochrome P450 2C9 (Homo sapiens), P11712. activation factor at 5 µM;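 active = activation factor of 2 or more for CYP2C9 at a 5 µM dose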;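 note: 0 = sulfaphenazole-blocked wells and 1 = vehicle-only wells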
CYP2C19 inhib – blockers of cytochrome P450 2C19 activity – biochemical, luminescence, ADME assay, primary screen. P33261. CYP2C19 Supersomes, luciferin-H EGE luminescence, 30 min. inhibition, % at 5 µM. hit rate 21% among 96,000;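 active = CYP2C19 inhibition above a set limit at 5 µM in the primary screen, cut at about 50% in these data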;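 note: plate controls were negative control wells for no effect and 2.5 mM tranylcypromine positive control for full effect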
CYP2C19 activ – human CYP2C19 activators, primary screen, biochemical, luminescence | Cytochrome P450 2C19 (Homo sapiens), P33261 | recombinant CYP2C19, luciferin-H EGE luminescence; active compounds read high; 0 = fully inhibited enzyme, 1 = untreated enzyme | activation factor at 5 µM | 96,000 tested, under 10 active | AID 1025, 2008;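 active = activation factor of at least 2 at 5 µM in the primary screen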;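 note: 0 = wells with 2.5 mM tranylcypromine and 1 = vehicle-only wells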
Cav3 T inh – Cav3.2 calcium influx blockers – cell-based, Fluo-4 calcium fluorescence, FDSS, MLSMR library, primary screen; Voltage-dependent T-type calcium channel subunit alpha-1H (Homo sapiens), O95180; Cav3.2-expressing cells; active compounds read low; B-score at 10 µM; hit rate 4% among 100,000; AID 449739, 2010;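 active = single-dose well whose peak fluorescence ratio is a statistical outlier from its plate by either plate-standardised score or position-corrected B-score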
CYP2C9 inh – blockers of cytochrome P450 2C9 activity – biochemical, luminescence, ADME assay, primary screen | P11712 | CYP2C9 Supersomes, luciferin-H conversion | inhibition, % at 5 µM | hit rate 20% among 96,000;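 active = blocking of liver enzyme CYP2C9 beyond about 50% at 5 µM, limit read from the data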
Numbers without * were called inactive; / = no result given. Most compounds without a hit are left out; they make up all but 27% or so of the library.

SMILES	CYP2C9 activ	CYP2C19 inhib	CYP2C19 activ	Cav3 T inh	CYP2C9 inh
Cc1cccc(C(=O)NCc2nnc(SCC(=O)N3CCN(c4ccccc4)CC3)n2C)c1	/	/	/	-0.38	/
Cc1cc(NC(=O)CSc2nc3ccccc3c(=O)n2C2CCCC2)no1	0.7	8	0.9	-0.8	33
CCCS(=O)(=O)N1CCCC(C(=O)NCCCOC(C)C)C1 (centres undefined)	1	3	1	-0.21	0
CC1=C(C#N)C(Nc2cc(C)ccn2)(C(F)(F)F)C(=O)N1 (centres undefined)	0.7	76*	0.2	0.11	26
COC(=O)c1cn(-c2ccccc2)c(C)c1C(=O)OC	/	/	/	0.049	/
O=C(NC1CC1)c1ccc(S(=O)(=O)NC2CCCCCC2)cc1	0.7	54*	0.5	0.067	35
O=C(NCC1CCCO1)c1onc(CSc2cccc(Cl)c2)c1C(=O)O (centres undefined)	0.5	28	0.7	1	55*
CCc1cccc(NC(=O)Cc2cn(C)c3ccccc23)c1	2.8*	38	0.6	-7.7*	-180
Cc1ccc(C2Oc3ccccc3C3=C2C(c2cccs2)n2ncnc2N3)cc1 (centres undefined)	0.5	17	0.8	-4.6*	50
COc1ccc(F)cc1S(=O)(=O)Nc1ccc2c(c1)OCCO2	0.9	34	0.7	0.3	7
COC(=O)c1ccc(Cl)c(NS(=O)(=O)c2ccc3c(c2)OCCO3)c1	0.6	87*	0.1	-5.4*	37
CCOc1ccccc1C1CC(=O)NC(SCC)=C1C#N (centres undefined)	0.7	39	0.6	2.4	26
COc1ccc(S(=O)(=O)N2CCc3ccccc3C2)cc1OC	2.4*	91*	0.1	0.073	-142
CCc1ccccc1NC1c2ccccc2C(=O)N1Cc1ccco1 (centres undefined)	0.8	0	1	-4	15
CC(NC(=O)c1ccccc1)c1nc2ccccc2n1Cc1ccccc1F (centres undefined)	0.4	48	0.5	/	60*
CC(=O)NC(CC(=O)NCC(c1ccco1)N(C)C)c1ccccc1 (centres undefined)	1	22	0.8	-0.47	-2
CCOc1cc(C2/C(=C(\O)c3cc(C)ccc3C)C(=O)C(=O)N2CCN(C)C)ccc1O (centres undefined)	1	-14	1.1	0.46	-5
COc1ccccc1C(=O)Nn1c(C2CCC2)nc2ccccc2c1=O	0.1	54*	0.5	-2.1	95*
COc1cc2c(cc1OC)CN(S(=O)(=O)c1ccc3c(c1)OCCO3)CC2	0.7	95*	0.1	1	32
COc1cc(/C=C(/C#N)c2nc3ccccc3[nH]2)ccc1OC(=O)c1ccco1	0.4	24	0.8	0.081	61*
CC(=O)C1=C(O)C(=O)N(Cc2ccco2)C1c1ccc2c(c1)OCO2 (centres undefined)	1.1	-4	1	0.39	-7
O=C(CN1CCC(C(=O)c2ccc(Cl)cc2)CC1)Nc1ccc2c(c1)OCCO2	0.4	29	0.7	-2.9	58*
Cc1ccc(NC(=O)CN2CCN(c3ccccn3)CC2)c(Cl)c1	0.1	55*	0.5	0.9	86*
CCCN1CCN(C(=O)CN2C(=O)CC(C)(C)S(=O)(=O)c3ccccc32)CC1	1	4	1	-0.066	-2
CN(CC(=O)N1CCN(c2cccc(Cl)c2)CC1)S(=O)(=O)c1cccs1	0.2	82*	0.2	-0.96	81*
SMILES	CYP2C9 activ	CYP2C19 inhib	CYP2C19 activ	Cav3 T inh	CYP2C9 inh
CCOC(=O)N1CCN(C(=O)CSCC(=O)Nc2nc(-c3ccc(C)cc3)cs2)CC1	0.7	-20	1.2	-3.4	30
COc1cc(NC(=O)Cn2c(-c3cncs3)nc3ccccc32)cc(OC)c1OC	0.4	30	0.7	/	56*
O=C(Nc1ccccc1Cl)N1CCN(c2ncccn2)CC1	0.9	85*	0.1	1.3	7
O=C(NC1CCCC1)c1ccc(CSCc2ccccc2F)o1	0.1	92*	0.1	-2.5	86*
CCc1cc2c(C)cc(=O)oc2cc1OC(=O)C1CCCN1C(=O)OC(C)(C)C (centres undefined)	0.6	30	0.7	-0.82	39
Cc1cccc(-c2nnc(SCC(=O)Nc3nc4c(s3)CCCC4)n2C)c1	/	/	/	-0.81	/
Cc1cc(S(=O)(=O)Nc2ccc(N(C)C)cc2)c(C)s1	0	100*	0	-0.61	100*
COc1cc2c(cc1OC)CN(C(=O)CSc1nnc3scc(-c4ccccc4)n13)CC2	/	/	/	1.4	/
COc1ccc(CCNC(=O)NC23CC4CC(CC(C4)C2)C3)cc1	0.8	53*	0.5	0.58	23
O=C(c1ccccc1)N1CCN(c2ccc(Cl)cc2)CC1	0.3	98*	0	0.011	68*
O=C(c1ccc(N2CCCCS2(=O)=O)cc1)N1CCN(c2ccc(N3CCOCC3)nn2)CC1	1	-10	1.1	/	1
CC(C)C12CN3CC(C(C)C)(CN(C1)C3c1ccc3c(c1)OCO3)C2=O (centres undefined)	0.2	92*	0.1	-2.3	75*
COCCNS(=O)(=O)c1cc(OC)c(Cl)cc1Cl	1.6	68*	0.3	-1.1	-55
O=C1CSc2ccc(C(=O)NCCC3=CCCCC3)cc2N1	1.1	-2	1	-0.03	-5
COc1cccc(N2CCN(C(=S)Nc3cccc(C)c3)CC2)c1	0.7	10	0.9	-0.62	26
COc1ccccc1CNC(=O)COC(=O)c1cc(-c2ccco2)nc2ccccc12	0.5	-18	1.2	-1.4	52*
O=C(CCN1C(=O)c2ccccc2C1=O)N1CCC(c2ccccc2)C1 (centres undefined)	1.1	72*	0.3	0.74	-12
CSCC[C@H](NC(=O)OC(C)(C)C)c1nnc(SCC(=O)Nc2c(C)cccc2C)o1	0.4	8	0.9	0.032	58*
COc1cc(CNC2CCCCCC2)cc(OC)c1	1	37	0.6	0.16	-1
CC(=O)Oc1cc2c(C(=O)NCc3ccncc3)c(C)oc2c2ccccc12	/	/	/	0.8	/
O=C(Nc1ccc(SC(F)F)cc1)c1ccc2nccnc2c1	0.8	9	0.9	0.035	20
Cn1c(OCc2cccnc2)nc2c1c(=O)n(Cc1ccc(Br)cc1)c(=O)n2C	0.3	68*	0.3	/	68*
Cc1cc(C)n(CC(=O)NCc2cc(-c3nn(C)c(=O)c4ccccc34)ccc2C)n1	0.5	35	0.7	3.4	55*
Cc1ccc(NCCC(=O)c2ccc(Cl)cc2)cc1C	1	59*	0.4	-0.41	5
CCOC(=O)C1CCCN(C(=O)Cc2c(C(=O)O)[nH]c3ccccc23)C1 (centres undefined)	0.9	-4	1	-0.71	7
CCOc1ccccc1CN1C(=O)NC(C)(c2ccccc2)C1=O (centres undefined)	1.1	94*	0.1	0.78	-12
O=C(/C=C/c1ccccc1)Nn1cnnc1	0.5	53*	0.5	0.95	54*

From PubChem
